According to PubChem BioAssay (Tox21):
Values joined by “and” are separate entries in the source; they are usually repeats but may differ in a detail not shown here. Equal values may be shown once. Results filed as inconclusive are left out. Active and inactive are the calls of the source. Unless noted, the call rests on the fitted dose curve.

Columns and labels:
[1] = Nuclear factor erythroid 2-related factor 2/antioxidant responsive element (Nrf2/ARE) small molecule agonists: qHTS cell viability counter screen in human keratinocytes (AID 1919968; active means well fitted cell-killing curve with a large enough effect in the repeat runs; further: nearly all actives have a fitted effect of over 55% in size; further: potency means the concentration at half of the fitted maximal effect)
Summary of the method: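 Fluorescence read-out from CellTiter-Fluor after 1 h at 37 C. Wells held HaCaT-derived ARE-luciferase reporter cells (1,500/well) treated 23 h with DMSO-dissolved compounds. Run in the same wells as the luciferase agonist read.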

[2] = Nuclear factor erythroid 2-related factor 2/antioxidant responsive element (Nrf2/ARE) small molecule agonists: luciferase reporter gene qHTS assay in human keratinocytes (AID 1919969); further: nearly all actives have a fitted effect of over 35% in size
[3] = target: Gonadotropin-releasing hormone receptor (Homo sapiens) (UniProt P30968); assay: Human gonadotropin-releasing hormone receptor (GnRHR) small molecule agonists, calcium flux assay in GnRHR-HEK293 cells (AID 1920063); further: nearly all actives have a fitted effect of over 35% in size; further: potency means the concentration at half of the fitted maximal effect
Summary of the method: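 Calcium-dye fluorescence, Ex/Em=480/540, recorded every 1 sec over 3 min after compound addition to GnRHR-HEK293 cells. Cells had been seeded 18 hours earlier and dye-loaded for 1 hour at 37 C. Fifteen concentrations, triplicates.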

[4] = p53 small molecule agonists, cell-based qHTS assay with human liver microsomes: qHTS cell viability counter screen (AID 1963579); further: nearly all actives have a fitted effect of over 45% in size
Summary of the method: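 Seed p53RE-bla cells at 4,000 per well; incubate 5 h at 37 C; add compound, human liver microsomes and NADPH; incubate 16 h at 37 C; add CellTiter-Glo; after 30 min at room temperature, read luminescence.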

[5] = p53 small molecule agonists, cell-based qHTS assay with rat liver microsomes: qHTS cell viability counter screen (AID 1963580); further: nearly all actives have a fitted effect of over 45% in size
Summary of the method: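 Rat liver microsome (0.5 mg/mL final) and NADPH (0.5 mg/mL final) co-incubation with compounds for 16 h at 37 C on HCT-116 p53RE-bla cells; cytotoxicity taken from intracellular ATP luminescence.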

[6] = p53 small molecule agonists, cell-based qHTS assay: qHTS cell viability counter screen (AID 1963581); further: nearly all actives have a fitted effect of over 45% in size
Summary of the method: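 Cytotoxicity read-out: ATP-based luminescence (CellTiter-Glo, 30 min RT) measured in the same wells as the p53 reporter assay, HCT-116 p53RE-bla cells, 16 h compound exposure at 37 C.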

[7] = target: 5-hydroxytryptamine receptor 2A (Homo sapiens) (UniProt P28223); assay: 5-hydroxytryptamine receptor 2A (HTR2A) small molecule antagonists, cell-based qHTS assay (AID 1963586); further: nearly all actives have a fitted effect of over 45% in size
Summary of the method: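 CHO cells stably expressing human HTR2A were plated for 18 h at 37 C, then loaded with calcium dye for 1 h. Compounds were preincubated 5 min at room temperature before DOI (4 nM solution) was added. Kinetic fluorescence was read for 3 min.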

[8] = target: 5-hydroxytryptamine receptor 2A (Homo sapiens) (UniProt P28223); assay: 5-hydroxytryptamine receptor 2A (HTR2A) small molecule agonists, cell-based qHTS assay (AID 1963587); further: nearly all actives have a fitted effect of over 30% in size; further: potency means the concentration at half of the fitted maximal effect
Summary of the method: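 Kinetic calcium-flux fluorescence (2 min, 1 sec intervals) after compound addition in agonist mode. HTR2A-CHO cells were cultured 18 h, then dye-loaded 1 h at 37 C.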

[9] = target: Muscarinic acetylcholine receptor M1 (Homo sapiens) (UniProt P11229); assay: Cholinergic receptor muscarinic 1 (CHRM1) small molecule agonists, cell-based qHTS assay (AID 1963589); further: nearly all actives have a fitted effect of over 35% in size; further: potency means the concentration at half of the fitted maximal effect
Summary of the method: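 Calcium flux read-out: kinetic fluorescence at 1 sec intervals after pin-tool compound addition to dye-loaded CHRM1-CHO cells (human M1). Agonist mode; 15 concentrations tested in triplicate independent runs.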

[10] = cAMP Responsive Elements (CRE) small molecule agonists, cell-based qHTS assay (AID 1963590)
Summary of the method: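 Beta-lactamase reporter readout: LiveBLAzer B/G FRET substrate, 2 h at room temperature, added after 3 h compound treatment of CRE-bla HEK 293T cells at 37 C/5% CO2.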

[11] = target: Beta-2 adrenergic receptor (Homo sapiens) (UniProt P07550); assay: Adrenergic beta2 receptor (ADRB2) small molecule antagonists, cell-based qHTS assay (AID 1963592); further: series mostly up to about 92 µM; nearly all actives have a fitted effect of over 50% in size
Summary of the method: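 Assay format: CHO-ADRB2 cells, 18-20hr seeding at 37C/5% CO2, then compound plus 1nM isoproterenol agonist mix for 0.5hr RT. Homogeneous time-resolved fluorescence cAMP detection after 1hr, expressed as 665/615 nm ratio.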

[12] = target: Beta-2 adrenergic receptor (Homo sapiens) (UniProt P07550); assay: Adrenergic beta2 receptor (ADRB2) small molecule agonists, cell-based qHTS assay (AID 1963593);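 further: CHO cells stably overexpressing human ADRB2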
Summary of the method: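 CHO cells stably over-expressing ADRB2 were plated overnight at 37C, then dosed with compounds plus a stimulation mix containing 100uM IBMX and 25uM Ro-20-1724 for 0.5hr at room temperature. cAMP was measured by HTRF competition, 1hr.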

[13] = target: D(2) dopamine receptor (Homo sapiens) (UniProt P14416); assay: Dopamine D2 receptor (DRD2) small molecule agonists, cell-based qHTS assay (AID 1963594); further: nearly all actives have a fitted effect of over 35% in size; further: potency means the concentration at half of the fitted maximal effect
Summary of the method: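 cAMP accumulation in DRD2-HEK293 cells measured by HTRF after 1 h detection; compounds added 10 min before NKH477 (200nM […]) forskolin-analogue stimulation, 30 min at room temperature, with Ro20-1724 present at 0.1 mM final.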

[14] = target: D(2) dopamine receptor (Homo sapiens) (UniProt P14416); assay: Dopamine D2 receptor (DRD2) small molecule antagonists, cell-based qHTS assay (AID 1963595; active means well fitted inhibition curve with a large enough effect in the signal ratio in the repeat runs, with a control signal flat; the % refers to the signal ratio)
Summary of the method: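 Human DRD2 antagonist qHTS measuring cAMP by HTRF. The cells are exposed to compound for 10 min, then to NKH477 (200 nM) and quinpirole (12 nM) for 30 min at RT, with Ro20-1724 (0.1 mM) present throughout.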

[15] = p53 small molecule agonists, cell-based qHTS assay with rat liver microsomes (AID 1963578)
Summary of the method: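 Fluorescence from a beta-lactamase reporter under a p53 response element was measured after cells had been incubated 16 h at 37 C with test compound and rat liver microsomes plus NADPH (0.5 mg/mL final each).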

[16] = p53 small molecule agonists, cell-based qHTS assay (AID 1963582; active means well fitted activation curve with a large enough effect in the signal ratio in the repeat runs, not every such curve was filed as active; the % refers to the signal ratio)
Summary of the method: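 Fluorescence intensity read-out of a beta-lactamase reporter under a p53 response element. Cells were exposed to DMSO-dissolved compounds for 16 h at 37 C, then developed with FRET substrate for 2 h at RT.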

[17] = target: Muscarinic acetylcholine receptor M1 (Homo sapiens) (UniProt P11229); assay: Cholinergic receptor muscarinic 1 (CHRM1) small molecule antagonists, cell-based qHTS assay (AID 1963588); further: nearly all actives have a fitted effect of over 40% in size
Summary of the method: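 Compounds were tested at 15 concentrations in three independent runs. Dye-loaded CHRM1-CHO cells were exposed 5 min at room temperature before stimulation by acetylcholine added at 50nM. Intracellular calcium was read kinetically on FDSS for 3 min.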

[18] = cAMP Responsive Elements (CRE) small molecule antagonists, cell-based qHTS assay (AID 1963591; active means well fitted inhibition curve with a large enough effect in the signal ratio in the repeat runs, not every such curve was filed as active; the % refers to the signal ratio)
Summary of the method: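 HEK293T CRE-bla; 18 h preincubation; compound pin-transfer; NKH477 0.25 uM final, 3 h, 37 C; LiveBLAzer FRET substrate 2 h RT.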

[19] = p53 small molecule agonists, cell-based qHTS assay with human liver microsomes (AID 1963577)
Summary of the method: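 Cells carrying a p53-responsive bla reporter were rested 5 h (37 C, 5% CO2) before compound transfer. Human liver microsomes plus NADPH, 0.5 mg/mL final apiece, supplied metabolism during the 16 h 37 C exposure.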

[20] = G protein-coupled receptor (GPCR) small molecule agonists, calcium flux assay: HEK293 wild type cell line counter screen (AID 1920065)
Summary of the method: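 Agonist mode; 18 h seeding at 37 C, 1 h dye load at 37 C; compounds pinned from DMSO, ATP as positive control; kinetic fluorescence 480/540 nm, 3 min, 1 s reads; 15 concentrations, triplicate.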

Measured: Potency

Chain of Gonadotropin-releasing hormone receptor (Homo sapiens) (P30968 whole entry, looked up): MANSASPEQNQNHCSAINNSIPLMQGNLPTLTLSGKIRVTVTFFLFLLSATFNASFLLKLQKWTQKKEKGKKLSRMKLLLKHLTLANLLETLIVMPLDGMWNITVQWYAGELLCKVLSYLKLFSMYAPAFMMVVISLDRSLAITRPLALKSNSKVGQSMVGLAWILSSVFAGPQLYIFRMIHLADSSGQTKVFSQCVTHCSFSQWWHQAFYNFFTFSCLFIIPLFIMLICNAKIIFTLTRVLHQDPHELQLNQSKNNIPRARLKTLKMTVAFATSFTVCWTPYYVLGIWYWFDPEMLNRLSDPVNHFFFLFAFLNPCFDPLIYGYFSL
Chain of Beta-2 adrenergic receptor (Homo sapiens) (P07550 whole entry, looked up): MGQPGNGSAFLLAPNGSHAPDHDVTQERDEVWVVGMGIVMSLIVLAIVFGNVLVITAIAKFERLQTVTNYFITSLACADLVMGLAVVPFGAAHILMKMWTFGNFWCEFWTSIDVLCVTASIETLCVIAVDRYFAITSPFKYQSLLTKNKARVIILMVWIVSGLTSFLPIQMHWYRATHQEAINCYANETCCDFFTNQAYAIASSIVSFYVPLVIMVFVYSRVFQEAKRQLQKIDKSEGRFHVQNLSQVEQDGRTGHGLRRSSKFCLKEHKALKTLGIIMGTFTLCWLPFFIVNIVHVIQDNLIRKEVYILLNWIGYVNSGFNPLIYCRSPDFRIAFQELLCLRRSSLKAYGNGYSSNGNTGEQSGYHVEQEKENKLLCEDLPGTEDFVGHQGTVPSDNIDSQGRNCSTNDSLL
Chain of D(2) dopamine receptor (Homo sapiens) (P14416 whole entry, looked up): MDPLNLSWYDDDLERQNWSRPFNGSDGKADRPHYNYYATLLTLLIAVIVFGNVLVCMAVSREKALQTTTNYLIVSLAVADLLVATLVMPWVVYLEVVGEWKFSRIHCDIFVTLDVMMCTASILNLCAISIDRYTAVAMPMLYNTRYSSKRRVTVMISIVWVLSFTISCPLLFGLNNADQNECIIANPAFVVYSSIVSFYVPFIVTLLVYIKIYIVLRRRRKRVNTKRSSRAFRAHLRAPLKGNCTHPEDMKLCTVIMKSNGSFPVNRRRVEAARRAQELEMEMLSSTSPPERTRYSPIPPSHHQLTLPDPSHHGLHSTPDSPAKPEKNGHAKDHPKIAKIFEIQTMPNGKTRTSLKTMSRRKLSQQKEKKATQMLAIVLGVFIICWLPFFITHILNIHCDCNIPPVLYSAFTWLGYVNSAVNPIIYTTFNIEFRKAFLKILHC
Chain of 5-hydroxytryptamine receptor 2A (Homo sapiens) (P28223 whole entry, looked up): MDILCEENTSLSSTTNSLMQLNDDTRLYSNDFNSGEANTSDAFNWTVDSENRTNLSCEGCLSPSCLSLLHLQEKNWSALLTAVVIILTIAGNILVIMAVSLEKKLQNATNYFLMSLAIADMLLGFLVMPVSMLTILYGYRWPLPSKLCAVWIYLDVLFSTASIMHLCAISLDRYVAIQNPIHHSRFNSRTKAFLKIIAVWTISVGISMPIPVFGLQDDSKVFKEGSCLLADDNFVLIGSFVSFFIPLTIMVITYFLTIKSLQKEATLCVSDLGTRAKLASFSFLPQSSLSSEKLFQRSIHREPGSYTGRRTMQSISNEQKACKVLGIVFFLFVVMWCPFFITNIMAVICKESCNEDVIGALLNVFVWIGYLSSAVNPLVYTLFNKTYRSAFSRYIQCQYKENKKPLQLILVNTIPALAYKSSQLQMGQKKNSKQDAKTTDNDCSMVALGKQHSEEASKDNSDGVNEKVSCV
Chain of Muscarinic acetylcholine receptor M1 (Homo sapiens) (P11229 whole entry, looked up): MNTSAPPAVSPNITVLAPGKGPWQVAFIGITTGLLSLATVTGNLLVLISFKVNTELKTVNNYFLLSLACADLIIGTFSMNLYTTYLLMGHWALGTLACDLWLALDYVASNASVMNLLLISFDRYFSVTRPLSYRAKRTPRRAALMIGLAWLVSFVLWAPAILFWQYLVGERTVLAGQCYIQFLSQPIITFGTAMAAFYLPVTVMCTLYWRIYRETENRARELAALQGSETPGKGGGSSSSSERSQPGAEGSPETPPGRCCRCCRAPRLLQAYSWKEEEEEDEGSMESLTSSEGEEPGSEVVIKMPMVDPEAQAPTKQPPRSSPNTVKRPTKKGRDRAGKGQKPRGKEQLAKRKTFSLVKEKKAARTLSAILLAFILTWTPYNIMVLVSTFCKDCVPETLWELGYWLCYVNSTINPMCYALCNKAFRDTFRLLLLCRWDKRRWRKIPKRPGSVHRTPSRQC

O=C1OC2(c3cc(Br)c(O)c(Br)c3Oc3c2cc(Br)c(O)c3Br)c2c(Cl)c(Cl)c(Cl)c(Cl)c21
active: [1] 4.86 µM and 18.6 µM | [3] 39 µM and 23.6 µM | [8] 17.4 µM and 33.4 µM | [9] 49.1 µM and 33.4 µM
not listed: [15] | [16] | [17] | [18] | [19] | [20]
inactive: all other assays above

COc1nc(C)nc(NC(=O)NS(=O)(=O)c2ccccc2OCCCl)n1
not listed: [12] | [19] | [20]
inactive: all other assays above

CC(=O)Oc1cccc(O)c1
not listed: [4] | [12] | [13] | [20]
inactive: all other assays above

CCCCCCOC(=O)c1ccccc1O
not listed: [14]
inactive: all other assays above

O=S1(=O)OC(c2ccc(O)cc2)(c2ccc(O)cc2)c2ccccc21
active: [1] 24.3 µM
not listed: [15] | [16] | [19] | [20]
inactive: all other assays above

CCCOCCOCCO
not listed: [5] | [7] | [12] | [13] | [16] | [20]
inactive: all other assays above

Cn1cc(S(C)=O)c(=O)c2ccc(F)cc21 (stereo not drawn)
inactive: all assays above

NS(=O)(=O)c1ccccc1Cl
not listed: [12] | [15] | [18] | [20]
inactive: all other assays above

Nc1nc(=O)n([C@@H]2O[C@H](CO)[C@@H](O)[C@@H]2F)cc1I
not listed: [4] | [19] | [20]
inactive: all other assays above

CC/C=C\C#N
not listed: [19] | [20]
inactive: all other assays above

Cc1ccccc1S(N)(=O)=O
not listed: [12] | [14]
inactive: all other assays above

O=c1[nH]c2cc(C(F)(F)F)c(N3CCOCC3)cc2n(CP(=O)(O)O)c1=O
active: [13] 29.8 µM
inactive: all other assays above

CCCC(=O)OCC(COC(=O)CCC)OC(=O)CCC
not listed: [4] | [19] | [20]
inactive: all other assays above

Cl/C(=C\n1cncn1)c1ccc(Cl)cc1Cl
inactive: all assays above

CC(C)(CCl)c1ccccc1
inactive: all assays above

O=C(O)CC(=O)O
not listed: [5] | [10] | [12] | [20]
inactive: all other assays above
